Pf Dd2 inh: inhibitors of Plasmodium falciparum Dd2 growth; P. falciparum Dd2 growth, SYBR Green, 72 h; active compounds read low; activity change, % at 10 µM; hit rate 2.3% among 94,000; in the data active = activity change below about -80%; inconclusive = no clear call, values can overlap the other calls
C diff HTS: C. difficile growth inhibition. growth activity, negative = inhibition, % at 16 µg/mL (by protocol). hit rate 0.25% among 86,000. Clostridium difficile clinical isolate growth, OD600, 24 h; active compounds read low;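 active = mean growth activity at or below -80% and every replicate also at or below -80%; inconclusive = mean at or below -80% but some replicate above -80%; inactive = mean growth activity above -80%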;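 also: 0% = DMSO wells and -100% = levofloxacin 16 µg/mL wells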
Tcruzi prolif: inhibitors of T. cruzi proliferation | T. cruzi beta-gal in NIH3T3, GalScreen luminescence, 90 h | inhibition, % at 8.34 µM | hit rate 5.9% among 77,000 | AID 624255;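 active = mean inhibition above about 93%, with at least 55% of replicates each passing it, limit read from the data, passing the limit was not always enough; inconclusive = only one of those two conditions holds; inactive = neither condition holds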
Numbers without * were called inactive; ? = inconclusive; . = no result given; ! = not active in a repeat. In the library only some 6.8% were active in any assay of this set; here they are far more common.

SMILES	Pf Dd2 inh	C diff HTS	Tcruzi prolif
Cc1ccc(S(=O)(=O)N(C)C[C@@H]2OCCCC[C@H](C)Oc3ccc(NC(=O)CCCN(C)C)cc3C(=O)N([C@@H](C)CO)C[C@H]2C)cc1	-43	.	17
C/C=C/c1ccc([C@@H]2[C@@H](C#N)N(c3nc(CC)cs3)[C@@H]2CO)cc1	6	1	21
C[C@H](CO)N1C[C@H](C)[C@H](CN(C)Cc2ccc(C(=O)Nc3ccccc3N)cc2)Oc2ccc(NC(=O)C3CCCCC3)cc2CC1=O	-84*	4	84
COc1ccc(NC(=O)N(C)C[C@@H]2Oc3ccc(NS(=O)(=O)c4ccc(C)cc4)cc3CC(=O)N([C@H](C)CO)C[C@@H]2C)cc1	11	.	-4
CC(C)NC(=O)Nc1cccc2c1O[C@H](CN(C)C(=O)Nc1ccc3c(c1)OCO3)[C@@H](C)CN([C@@H](C)CO)C2=O	16	.	10
O=C(CN1CCOCC1)N1CCCCN2[C@H](CO)[C@@H](c3ccc(-c4ccccc4F)cc3)[C@H]2C1	0	-16	22
C[C@H](CO)N1C[C@H](C)[C@@H](CN(C)S(C)(=O)=O)Oc2c(NC(=O)CCCCCC(=O)Nc3ccccc3N)cccc2C1=O	68	-2	.
CCC(=O)N1[C@@H]2c3ccc(-c4cccnc4)c(=O)n3C[C@H]1[C@H](CO)[C@H]2C(=O)NC1CCC1	8	4	9
COc1cccc(NC(=O)Nc2ccc3c(c2)C(=O)N(C)C[C@@H](OC)[C@H](C)CN[C@@H](C)CO3)c1	-87*	.	26
COc1ccccc1CNC(=O)C[C@@H]1CC[C@H]2[C@@H](COC[C@@H](O)CN2Cc2ccccc2)O1	3	2	.
C[C@@H]1CCCCO[C@H](CN(C)C(=O)NC2CCCCC2)[C@H](C)CN([C@H](C)CO)C(=O)c2cc(NS(=O)(=O)c3cccs3)ccc2O1	-82*	9	26
C[C@@H]1CN([C@@H](C)CO)C(=O)c2cc(-c3cccnc3)cnc2O[C@H]1CN(C)C(=O)C1CCCCC1	13	1	21
C[C@@H]1CN([C@@H](C)CO)C(=O)c2cccc(NC(=O)Nc3ccc(F)cc3)c2O[C@H]1CN(C)Cc1ccc(C(=O)Nc2ccccc2N)cc1	-82*	7	.
N#C[C@H]1[C@H](c2ccc(C#CC3CCCCC3)cc2)[C@H](CO)N1C(=O)Nc1ccc(F)cc1	-26	53	.
N#C[C@@H]1[C@H](c2ccc(C#Cc3ccc(F)cc3)cc2)[C@@H](CO)N1C(=O)C1CCCC1	-57	-4	88
CO[C@@H]1CN(C)C(=O)c2ccc(NC(=O)c3nc4ccccc4s3)cc2OC[C@@H](C)N(Cc2ccccc2)C[C@H]1C	-96*	.	.
COc1ccc(S(=O)(=O)N(C)C[C@H]2OCc3ccccc3-c3c(n(C)c4ccccc34)C(=O)N([C@@H](C)CO)C[C@H]2C)cc1	-83*	.	83
COc1ccccc1NC(=O)N1CCCCN2[C@H](CO)[C@H](c3ccc(-c4cccc(C)c4)cc3)[C@H]2C1	-86*	-65	75
COc1ccc(CNC(=O)C[C@@H]2C[C@H]3c4cc(NS(=O)(=O)c5ccc(F)cc5)ccc4O[C@H]3[C@H](CO)O2)cc1	-29	1	-54
CCCN(C)C[C@@H]1OCCCC[C@@H](C)Oc2ccc(NC(=O)c3ccccc3)cc2C(=O)N([C@H](C)CO)C[C@@H]1C	-83*!	3	28
C[C@H](CO)N1C[C@H](C)[C@H](CN(C)Cc2ccc(-c3ccccc3)cc2)Oc2c(NC(=O)c3nc4ccccc4s3)cccc2C1=O	-47	4	64
Cc1ccc(S(=O)(=O)Nc2ccc3c(c2)C(=O)N([C@@H](C)CO)C[C@H](C)[C@@H](CN(C)C(=O)Nc2ccc(C(F)(F)F)cc2)OCCCC[C@H](C)O3)cc1	-82*	7	94
CCC(=O)Nc1ccc2c(c1)C(=O)N(C)C[C@@H](OC)[C@@H](C)CN(CC1CCOCC1)[C@@H](C)CO2	-28	-1	17
C[C@@H]1CN([C@H](C)CO)C(=O)c2cc(NC(=O)Nc3ccccc3)ccc2O[C@@H](C)CCCCO[C@@H]1CN(C)S(=O)(=O)c1ccc(Cl)cc1	-86*	.	38
Cc1ccccc1S(=O)(=O)N(C)C[C@H]1OCc2cn(nn2)CCCC(=O)N([C@H](C)CO)C[C@H]1C	13	.	13
SMILES	Pf Dd2 inh	C diff HTS	Tcruzi prolif
COc1cccc(S(=O)(=O)N(C)C[C@@H]2Oc3ncc(C#CCC(C)C)cc3C(=O)N([C@H](C)CO)C[C@H]2C)c1	-48	1	112
C[C@@H]1CCCCO[C@H](CN(C)C(=O)Nc2ccc(C(F)(F)F)cc2)[C@@H](C)CN([C@H](C)CO)C(=O)c2cc(NC(=O)Nc3cccc4ccccc34)ccc2O1	-82*	-16	43
O=C(NCC[C@H]1CC[C@H](NC(=O)C2CCCC2)[C@@H](CO)O1)c1cnccn1	-14	3	.
C/C=C/c1ccc2c(c1)O[C@@H](CN(C)Cc1ccc(C(=O)O)cc1)[C@H](C)CN([C@H](C)CO)S2(=O)=O	-19	1	.
COc1ccc(S(=O)(=O)N(C)C[C@@H]2OCCCC[C@H](C)Oc3ccc(NS(=O)(=O)c4ccc(C)cc4)cc3C(=O)N([C@H](C)CO)C[C@@H]2C)cc1	-62	-2	113*
C[C@@H]1CN([C@H](C)CO)C(=O)c2cc(NC(=O)Nc3ccc4c(c3)OCO4)ccc2O[C@@H](C)CCCCO[C@@H]1CN(C)S(=O)(=O)c1ccc(Cl)cc1	-88*	7	51
COc1ccc(S(=O)(=O)Nc2ccc3c(c2)C(=O)N([C@@H](C)CO)C[C@@H](C)[C@@H](CN(C)S(=O)(=O)c2ccc(Cl)cc2)OCCCC[C@@H](C)O3)cc1	-43	-4	84
COc1ccc(CN2C[C@H](C)[C@@H](OC)CN(C)C(=O)c3ccc(NC(=O)c4nc5ccccc5s4)cc3OC[C@@H]2C)cc1	-90*	0	93
Cc1c(NC(=O)/C(C#N)=C/c2ccc3ccccc3c2)c(=O)n(-c2ccccc2)n1C	.	-4	.
CCCC#Cc1ccc2c(c1)[C@H]1[C@H](CCN1Cc1ccccc1F)[C@@H](CO)N2	-83*	14	.
O=C(N[C@H]1CC[C@H](CCn2cc(-c3ccccc3)nn2)O[C@@H]1CO)c1cnccn1	8	-5	28
CC(C)NC(=O)N1[C@H](C#N)[C@H](c2ccc(C#CC3CCCCC3)cc2)[C@@H]1CO	-81*	-5	93
CC(C)CC#Cc1ccc([C@@H]2[C@@H](CO)N3CCCCN(C(=O)c4ccc5c(c4)OCO5)C[C@@H]23)cc1	-43	-7	91
C[C@H]1CN([C@@H](C)CO)S(=O)(=O)c2ccc(/C=C/c3ccccc3)cc2O[C@H]1CN(C)C(=O)Nc1cc(F)ccc1F	-60	1	.
O=C(C[C@@H]1CC[C@@H]2[C@H](COC[C@@H](O)CN2S(=O)(=O)c2ccc(F)cc2)O1)NCc1ccc(Cl)c(Cl)c1	-15	-8	24
Cc1ccc(S(=O)(=O)N(C)C[C@H]2OCc3ccccc3-c3ccccc3C(=O)N([C@H](C)CO)C[C@H]2C)cc1	-29	.	31
OC[C@H]1[C@@H](c2ccc(-c3ccccc3)cc2)[C@@H]2CN(CCC(F)(F)F)CCCCN12	-66	1	65
COc1ccccc1NC(=O)N[C@H]1CC[C@H](CCNC(=O)c2ccc3c(c2)OCO3)O[C@H]1CO	9	.	-26
CC(=O)N(C)C[C@H]1Oc2cc(-c3ccc(F)cc3)ccc2S(=O)(=O)N([C@H](C)CO)C[C@H]1C	23	0	-1
O=C(Nc1ccc2c(c1)OCO2)N1C[C@@H]2N[C@H](C1)C2c1ccc(C=Cc2ccccc2)cc1 (stereo not given in full)	-74	-99*!	.
C[C@@H]1CCCCO[C@H](CN(C)C(=O)NC2CCCCC2)[C@H](C)CN([C@@H](C)CO)C(=O)c2cc(NS(=O)(=O)c3cccs3)ccc2O1	-20	2	-53

Assay outcomes as filed in PubChem.
